Source: PubChem
LmPK inh – blocks Leishmania mexicana pyruvate kinase activity | AID 1721 | hit rate 0.37% among 290,000 | Potency, µM (titrated, usually from 57.5 µM), inactives show at the top dose activity change, negative = inhibition, usual class: inhibitors | purified LmPK, Kinase-Glo ATP luminescence, 1 h; note: % is set by controls: 0 for no effect and ±100 for the full control effect
Target sequence (Q27686 whole entry, looked up): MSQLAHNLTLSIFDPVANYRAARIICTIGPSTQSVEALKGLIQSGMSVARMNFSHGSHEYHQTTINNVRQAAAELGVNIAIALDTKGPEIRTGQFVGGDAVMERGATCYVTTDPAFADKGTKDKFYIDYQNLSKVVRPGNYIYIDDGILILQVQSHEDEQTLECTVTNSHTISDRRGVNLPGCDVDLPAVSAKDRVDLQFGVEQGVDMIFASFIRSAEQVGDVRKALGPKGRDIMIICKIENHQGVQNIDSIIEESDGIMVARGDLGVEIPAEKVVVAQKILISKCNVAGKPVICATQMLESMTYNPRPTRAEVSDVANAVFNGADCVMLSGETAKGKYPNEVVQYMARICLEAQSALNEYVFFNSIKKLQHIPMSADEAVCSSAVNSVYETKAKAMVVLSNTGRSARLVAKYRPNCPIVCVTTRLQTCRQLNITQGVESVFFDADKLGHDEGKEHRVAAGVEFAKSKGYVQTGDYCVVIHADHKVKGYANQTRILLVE
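qHTS format; LmPK 0.1 nM; substrates PEP 0.5 mM and ADP 0.1 mM. One-hour room-temperature incubation, then coupled luciferase luminescence; 0.5 nM enzyme wells mark activation.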
TbPYK inhibitor – blocks Trypanosoma brucei pyruvate kinase. Potency, µM (top dose mostly 76.8 µM), inactives show at the highest dose activity, negative = inhibition, hits mostly inhibitors. hit rate 0.12% among 410,000. TbPYK enzyme, Kinase-Glo Plus ATP luminescence, 45 min. AID 624173; note: % is set by controls: 0 for no effect and ±100 for the full control effect; nearly all actives have a fitted effect of over 50% in size
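Quantitative HTS: titrated library compounds versus trypanosomal pyruvate kinase in TEA buffer (pH 7.2) containing KCl, MgCl2, BSA and Tween-20. Reactions were initiated with ADP, 130 uM final. Kinase-Glo Plus luminescence was read after 45 min at RT.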
Giardia FBPA inh – inhibitors of Giardia lamblia fructose-1,6-bisphosphate aldolase; purified Giardia FBPA; Potency, µM (doses to about 59.6 µM), for inactives: at the highest dose activity, negative = inhibition, usual class: inhibitors; hit rate 0.71% among 290,000; AID 2451; note: % is set by controls: 0 for no effect and ±100 for the full control effect; nearly all actives have a fitted effect of over 55% in size
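Giardia FBPA (40 nM reagent) was preincubated 10 min at RT with compound (up to 57.5 uM final), then substrate plus GAPDH/TPI/NAD/arsenate coupling system with diaphorase/resazurin was added; resorufin fluorescence (525/598 nm) was read after 20 min.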
RE007 growth inh – less growth of the S. pombe RE007 Vpr strain | S. pombe RE007 Vpr strain, BacTiter-Glo ATP luminescence, 24 h | hit rate 0.21% among 360,000 | AID 651644 | Potency, µM (titrated, usually from 92.2 µM), without a hit: top-dose activity change, negative = less growth, most hits filed as inhibitors; active = well fitted falling curve with a large enough effect; inconclusive = small, poorly fitted or top-dose-only effect; inactive = no such curve, though single readings can be large or run the other way; note: % is set by controls: 0 for no effect and ±100 for the full control effect; nearly all actives have a fitted effect of over 50% in size
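Fission yeast strain RE007, carrying one chromosomally integrated HIV-1 vpr copy, was seeded at OD 0.01 in PMG+AL medium with 23 nL pinned compound. After 24 h at 30 °C and 99% humidity, viability was read by BacTiter-Glo luminescence.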
NS1 function inh – inhibitors of influenza NS1 protein function. Potency, µM (highest dose often 46.1 µM), for the others: at the highest dose activity, positive = more growth. hit rate 0.4% among 270,000; calls by dose curve; note: actives are rising curves; nearly all actives have a fitted effect of over 50% in size
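S. cerevisiae expressing influenza A NS1, grown in glucose, washed, then diluted 1:100 into pH 6.0 -URA galactose medium with 23 nl compound. Growth recovery read as OD600; NS1-free strain serves as control.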
Sm TGR block – S. mansoni TGR enzyme inhibition; Q962Y6; purified TGR, DTNB reduction, TNB absorbance 405 nm; Potency, µM (top dose mostly 114 µM), without a hit: at the highest dose activity change, negative = inhibition, usual class: inhibitors; hit rate 3% among 360,000; AID 485364; note: % is set by controls: 0 for no effect and ±100 for the full control effect; nearly all actives have a fitted effect of over 60% in size
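First, TGR (20 nM dispensed) and NADPH were mixed with compound. Second, a 15 min room-temperature incubation followed. Third, further NADPH and then DTNB were added to start the reaction. Finally, TNB absorbance was monitored kinetically.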
* marks the source's active call; other numbers are inactive results; ? = inconclusive; . = not tested or not shown; [ ] = another dose, or the depositor's remark. Hits are enriched below; roughly 3.5% of the tested compounds scored in any of these assays. Unless noted, calls come from the whole dose curve; as a rule, active = well fitted curve in the direction sought with a large enough effect; inconclusive = small, poorly fitted or top-dose-only effect, or another doubt; inactive = no such curve, though single readings can be large; an effect the other way counts as inactive or inconclusive. Potency is the fitted concentration of half-maximal effect.

SMILES | LmPK inh | TbPYK inhibitor | Giardia FBPA inh | RE007 growth inh | NS1 function inh | Sm TGR block
Cc1cc(C)n(CC2CC(=O)N(c3ccc(F)c(Cl)c3)C2=O)n1 (stereo not drawn) | -6% | -6% | -6% | 9% | 0% | -1%
Cn1nnc(NC(=O)/C=C/c2ccco2)n1 | -10% | 1% | 1% | -10% | 8% | 8.9µM*
CSc1ccccc1NC(=O)CN(C)CC(=O)NCc1ccccc1 | -1% | -1% | -1% | 10% | . | 0%
CN1C[C@H](c2ccccc2)C(O)([C@]2(c3ccccc3)CN(C)C[C@@H](c3ccccc3)C2=O)[C@H](c2ccccc2)C1 (stereo partly drawn) | . | . | . | . | -3% | .
COc1ccc(NC(c2ccccc2)P(=O)(Oc2ccccc2)Oc2ccccc2)cc1 (stereo not drawn) | 5% | -6% | -8% | 0% | -7% | -1%
Cc1cc(C=O)c(C)n1-c1cccc(C(=O)O)c1 | 1% | 1% | 5% | -13% | 5% | 0%
CCCCn1c(-c2csc3c2CCC(C)C3)n[nH]c1=S (stereo not drawn) | 18µM* | ? | 17% | -15% | -96% | 1%
Cc1cccc(CN2CCC(CNC(=O)Cn3ncc4c([nH]c5ccc(C)cc54)c3=O)CC2)c1 | . | -1% | . | . | . | -6%
COc1ccc(C2=NO[C@@H]3C(=O)N(c4ccc(C)cc4C)C(=O)[C@H]23)cc1OC | 0% | -10% | 11% | ? | -106% | 11µM*
Oc1c(C(c2ccccc2Cl)N2CCN(Cc3ccccc3)CC2)sc2nc(-c3ccco3)nn12 (stereo not drawn) | . | -1% | . | . | . | 1%
COc1cccc2sc(N3CCN(C(=O)CCS(=O)(=O)c4ccc(F)cc4)CC3)nc12 | . | -2% | . | . | . | 0%
CN1CCN(c2ccc([N+](=O)[O-])c3no[n+]([O-])c23)CC1 | -22% | -24% | ? | 32µM* | -94% | 45µM*
Cc1c(Cl)cccc1N=c1c([N+](=O)[O-])nn(-c2ccccc2)n1O | 3% | 3% | 8% | 6% | 15% | -11%
Cc1cccc(-n2cnc3c(c2=O)c2nc4ccccc4nc2n3Cc2ccco2)c1 | -6% | -14% | -19% | -9% | 13% | 2.8µM*
O=C(CSc1ccc2nnc(-c3cccc(F)c3)n2n1)NCc1ccco1 | 2% | -15% | 0% | -3% | -2% | ?
O=C(O)c1cccnc1SC1CC(=O)N(c2cccc(C(F)(F)F)c2)C1=O (stereo not drawn) | 3% | 0% | 12% | 16% | 8% | ?
O=c1c2cc(F)ccc2sn1-c1ccccc1Cl | . | 11µM* | . | ? | . | .
O=C1C=CC(=O)N1c1ccc(Nc2ccccc2)cc1 | . | ? | . | 11µM* | . | .
N#Cc1ccc(N2C(=O)[C@@H]3C(C(=O)c4cnccn4)=NN[C@@H]3C2=O)cc1 | 3% | -4% | ? | -1% | -4% | 8.9µM*
Cc1ccc(S(=O)(=O)N2CN(Cc3ccco3)c3nc4ccccc4nc32)cc1 | 2% | -4% | -14% | -3% | 9% | 22µM*
CCCNC(=O)COC(=O)/C=C/c1ccco1 | 0% | 6% | -3% | 3% | -2% | 45µM*
Oc1ccc2ccccc2c1CN1CCN(c2ccccc2)CC1 | 0% | 2% | -13% | 6% | -47% | 2.8µM*
Cc1ccc(C(=O)NCc2ccc3c(c2)OCO3)o1 | -2% | -2% | -4% | 7% | -2% | 8%
COc1ccc(CCNC(=O)c2cnn(-c3cccc(C)c3)c2C2CCNCC2)cc1OC | . | 0% | . | . | . | -2%
CN1CCC(N(C)CC(O)c2ccccc2)CC1 (stereo not drawn) | -3% | -12% | ? | 1% | . | 13µM*
SMILES | LmPK inh | TbPYK inhibitor | Giardia FBPA inh | RE007 growth inh | NS1 function inh | Sm TGR block
COc1ccc(Nc2nnc(-c3ccc(C)c(S(=O)(=O)NCc4nc5ccccc5[nH]4)c3)c3ccccc23)cc1 | . | 2% | . | . | . | -4%
O=C(Nc1ccc(Cl)cc1)C1CCN(c2nc3ccccc3n3cccc23)CC1 | . | 2% | . | . | . | -7%
Cc1cc2cc(C(c3nnnn3Cc3ccco3)N3CCc4ccccc4C3)c(=O)[nH]c2cc1C (stereo not drawn) | -4% | ? | ? | -4% | 10% | 3.5µM*
Cc1ccc(OC(=O)CSc2nnc(-c3cccs3)o2)c(C)c1 | . | 1% | . | . | . | -4%
CCC(C(=O)NCc1ccco1)N(C(=O)CNS(=O)(=O)c1ccc(F)cc1)c1ccccc1F (stereo not drawn) | 5% | -2% | 2% | -7% | -3% | 45µM*
C=C1CCN(CC(=O)OC)S(=O)(=O)c2ccccc21 | 2% | 4% | 6% | 2% | 6% | 32µM*
Cn1nnc(NC(=O)c2ccccc2)n1 | 0% | 7% | 4% | 1% | -3% | 0%
Cn1nnc(NC(=S)NC(=O)c2cc3ccccc3o2)n1 | 5% | -7% | ? | -1% | -65% | 25µM*
CC(C)Oc1ccc(CNS(=O)(=O)c2cnc(N)nc2)cc1 | . | 2% | . | . | . | -14%
COc1ccc(-c2cn(-c3ccc(C)cc3C)c(=O)[nH]2)cc1OC | 2% | -8% | -3% | -5% | . | 11µM*
CC(=O)N1CCc2cc(Br)cc(S(=O)(=O)N3CCC(C)CC3)c21 | . | -2% | . | . | . | -8%
O=C(CCN1CCOCC1)Nc1ccc(Br)cc1C(=O)c1ccccc1 | -2% | 4% | ? | -2% | -1% | 25µM*
O=C(NC(=S)Nc1ccc2cn[nH]c2c1)c1ccccc1 | -1% | 1% | ? | -5% | . | 14µM*
COc1cccc(-c2nnc(SCC(=O)NCc3ccc4c(c3)OCO4)n2Cc2ccco2)c1 | 14% | ? | -3% | -2% | -1% | 45µM*
CSc1oc(-c2ccc(F)cc2)nc1S(=O)(=O)c1ccccc1 | 7% | 2% | 0% | 11% | -1% | -1%
O=C(Nc1ccccc1F)c1cnccn1 | -4% | -2% | 5% | 0% | . | 1%
O=C1CCC(=O)N1CCC(c1ccc(F)cc1)c1ccco1 (stereo not drawn) | 5% | -5% | -5% | -4% | 2% | 45µM*
Cc1cc(C)c(Cn2c(=O)n(CCCC(=O)NCc3ccc4c(c3)OCO4)c(=O)c3sccc32)c(C)c1 | . | 0% | . | . | . | 1%
CCOC(=O)N=Nc1c2ccccc2c2nc3no[nH]c3nc12 | -5% | 3% | 1.6µM* | 5µM* | . | 58%
CCc1ccc(N=c2c([N+](=O)[O-])nn(-c3ccc4c(c3)OCCO4)n2O)cc1 | 6% | 2% | -11% | 19% | . | 10µM*
COC(=O)c1cc(NC(=O)Cn2ncc3c2-c2ccccc2OC3)cc(C(=O)OC)c1 | . | -6% | . | . | . | 1%
Cc1coc2c1C(=O)C(=O)c1c-2ccc2c(C)cccc12 | -2% | -18% | 1.3µM* | -14% | -76% | 8.9µM*
CSc1sc(C)cc1C1C(C#N)=C(N)N(c2cccnc2)C2=C1C(=O)CC(C)(C)C2 (stereo not drawn) | 1% | -13% | -12% | 4% | 11% | -17%
COC(=O)C(CCCCNC(=O)OCc1ccccc1)NC(=O)CN (stereo not drawn) | -10% | -6% | -9% | 9% | -3% | 79µM*
